Activity calls are given as the source filed them.
Columns and labels:
Albumin (Bos taurus) = Albumin (Bos taurus) (UniProt P02769); assay: bovine serum albumin binders on microarray, profiling panel, artefact control for SMM control protein annotation, biochemical, small-molecule microarray, Alexa647 label, 635/667 nm fluorescence (AID 1118); details: BSA-A647 binding, fluorescence 635 nm, higher = more signal;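 note: score merges 667 nm emission intensity and signal-to-noise per printed compound spot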
Albumin (Bos taurus), sequence (P02769 whole entry, looked up): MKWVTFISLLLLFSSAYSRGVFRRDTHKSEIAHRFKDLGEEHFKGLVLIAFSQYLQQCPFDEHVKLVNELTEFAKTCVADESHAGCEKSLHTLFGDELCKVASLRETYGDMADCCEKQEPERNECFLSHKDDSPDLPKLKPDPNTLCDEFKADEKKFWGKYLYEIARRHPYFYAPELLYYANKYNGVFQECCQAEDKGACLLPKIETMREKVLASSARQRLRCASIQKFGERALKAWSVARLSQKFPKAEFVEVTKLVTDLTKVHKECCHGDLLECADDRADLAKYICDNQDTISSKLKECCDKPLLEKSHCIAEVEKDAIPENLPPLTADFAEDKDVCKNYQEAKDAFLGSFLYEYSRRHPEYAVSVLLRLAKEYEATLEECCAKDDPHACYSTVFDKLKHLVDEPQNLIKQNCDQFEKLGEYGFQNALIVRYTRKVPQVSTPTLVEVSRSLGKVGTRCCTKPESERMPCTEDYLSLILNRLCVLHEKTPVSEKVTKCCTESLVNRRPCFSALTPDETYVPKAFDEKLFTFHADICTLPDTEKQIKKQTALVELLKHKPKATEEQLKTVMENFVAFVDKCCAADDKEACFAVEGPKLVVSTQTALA

[1] = small-molecule microarray binders of probe aXIP, primary screen, biochemical, NeuroSMM set, 635/667 nm fluorescence (AID 1119); details: higher = more signal, called active from +8 up or from −8 down;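 note: probe is the protein aXip251-270 applied at 1 µg/mL to compound-printed slides; binding of probe to printed compounds measured as 667 nm fluorescence plus signal to noise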
[2] = small-molecule binders of probe aNOTCH3, primary screen, biochemical, small-molecule microarray, 635/667 nm fluorescence (AID 1120); details: higher = more signal;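 note: probe is a biotin-tagged antibody raised against NOTCH3 rather than NOTCH3 protein; score merges spot fluorescence near 667 nm with spot signal to noise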
[3] = small-molecule binders of probe aNOTCH2, primary screen, biochemical, small-molecule microarray, 635/667 nm fluorescence (AID 1121); details: higher = more signal;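 note: score merges feature fluorescence read at 667 nm with its signal to noise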
[4] = biological target: Carbonic anhydrase 2 (Homo sapiens) (UniProt P00918); assay: CAII small-molecule binders, profiling panel, biochemical, small-molecule microarray, Alexa647-labelled CAII (AID 1122); details: CAII-A647 binding fluorescence, higher = more signal
[5] = COS7 lysate on small-molecule microarray, probe aHis, 635 nm (AID 1123); details: COS7 cell lysate, fluorescence, higher = more signal;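 note: z-score combines 667nm fluorescence intensity with signal-to-noise per printed compound spot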
[6] = compound binding in COS7 lysate, probe aLAP1, primary screen, cell lysate, small-molecule microarray (AID 1124); details: probe aLAP1, fluorescence, higher = more signal;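 note: lysate comes from COS7 cells expressing LAP1 and is applied at 0.3 µg/mL; score merges spot fluorescence near 667 nm with signal-to-noise over triplicate slides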
Sam68 (KHDRBS1) = assay: Sam68 small-molecule binders, primary screen, biochemical, small-molecule microarray, 635 nm fluorescence (AID 1125); details: small-molecule microarray binding, higher = more signal;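 note: score merges 667 nm channel intensity with signal to noise over triplicate slides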
[7] = system: Chordin-like protein 2 (CHRDL2); assay: CHRDL2 small-molecule binders, primary screen, biochemical, small-molecule microarray, 635 nm fluorescence (AID 1126); details: small-molecule microarray binding, fluorescence 635 nm; higher = more signal;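 note: printed compound slides probed with Chrdl2 protein at 4 µg/mL for 1 h at 4 C; score merges 667 nm emission intensity with signal to noise over three replicate slides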
[8] = biological target: Concanavalin-A (Canavalia ensiformis) (UniProt P02866); assay: ConA small-molecule binders, primary screen, artefact control for SMM control protein annotation, biochemical, small-molecule microarray, Alexa647 label, 635 nm (AID 1127); details: ConA-A647 binding fluorescence, higher = more signal;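 note: z combines 667 nm emission intensity with signal-to-noise across three replicate slides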
Concanavalin-A (Canavalia ensiformis), sequence (P02866 whole entry, looked up): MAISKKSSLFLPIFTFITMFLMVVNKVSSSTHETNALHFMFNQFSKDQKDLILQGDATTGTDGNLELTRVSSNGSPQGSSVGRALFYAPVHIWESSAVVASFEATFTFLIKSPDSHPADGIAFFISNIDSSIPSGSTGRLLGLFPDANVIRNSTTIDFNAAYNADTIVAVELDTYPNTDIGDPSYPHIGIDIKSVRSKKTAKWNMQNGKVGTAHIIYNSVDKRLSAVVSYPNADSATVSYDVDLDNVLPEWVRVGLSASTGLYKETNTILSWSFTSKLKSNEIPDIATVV

[9] = anti-His antibody binders, primary screen, artefact control for SMM control protein annotation, biochemical, small-molecule microarray, 635 nm fluorescence (AID 1128); details: anti-His Alexa647 antibody binding, higher = more signal;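 note: score merges feature fluorescence with signal-to-noise for each printed compound spot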
[10] = system: Human papillomavirus type 1a E7 protein (residues 1-88); assay: HPV1a E7 small-molecule binders, primary screen, biochemical, small-molecule microarray, residues 1-88, 635 nm (AID 1129); details: small-molecule microarray binding, fluorescence 635 nm; higher = more signal
[11] = biological target: Focal adhesion kinase 1 (Homo sapiens) (UniProt Q05397); assay: small-molecule microarray binders of FAK, primary screen, biochemical, 635/667 nm fluorescence, BSA, DTT (AID 1130); details: PTK2 binding, 635 nm fluorescence, higher = more signal;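 note: composite of spot emission at 667 nm and signal to noise over triplicate slides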
Focal adhesion kinase 1 (Homo sapiens), sequence (Q05397 whole entry, looked up): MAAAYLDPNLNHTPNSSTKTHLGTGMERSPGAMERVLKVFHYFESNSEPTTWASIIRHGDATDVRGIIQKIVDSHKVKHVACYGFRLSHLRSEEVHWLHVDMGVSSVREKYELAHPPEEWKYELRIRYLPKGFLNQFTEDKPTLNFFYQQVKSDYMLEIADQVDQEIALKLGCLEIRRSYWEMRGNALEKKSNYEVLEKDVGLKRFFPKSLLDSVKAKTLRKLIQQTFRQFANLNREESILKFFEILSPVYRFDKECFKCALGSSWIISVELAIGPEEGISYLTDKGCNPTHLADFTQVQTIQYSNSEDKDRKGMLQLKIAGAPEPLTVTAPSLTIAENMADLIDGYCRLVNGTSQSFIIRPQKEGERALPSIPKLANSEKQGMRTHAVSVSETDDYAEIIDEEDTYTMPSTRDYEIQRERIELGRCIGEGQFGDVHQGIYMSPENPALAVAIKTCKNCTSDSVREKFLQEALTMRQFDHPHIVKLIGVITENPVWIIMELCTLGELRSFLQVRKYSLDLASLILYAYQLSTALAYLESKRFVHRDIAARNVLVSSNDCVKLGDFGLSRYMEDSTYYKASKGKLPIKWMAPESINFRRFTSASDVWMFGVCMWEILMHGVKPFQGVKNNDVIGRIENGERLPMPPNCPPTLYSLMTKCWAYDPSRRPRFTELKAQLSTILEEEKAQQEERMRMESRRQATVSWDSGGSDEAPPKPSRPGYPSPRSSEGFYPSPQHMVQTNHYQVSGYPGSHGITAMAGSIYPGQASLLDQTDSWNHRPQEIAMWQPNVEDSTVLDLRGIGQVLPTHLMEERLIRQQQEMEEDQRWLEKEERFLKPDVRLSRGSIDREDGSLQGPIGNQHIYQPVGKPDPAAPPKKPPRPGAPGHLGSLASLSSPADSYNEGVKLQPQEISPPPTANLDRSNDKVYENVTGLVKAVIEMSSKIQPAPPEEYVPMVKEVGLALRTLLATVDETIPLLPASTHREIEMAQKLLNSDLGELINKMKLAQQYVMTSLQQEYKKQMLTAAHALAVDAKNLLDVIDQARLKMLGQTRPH

[12] = system: Fibrinogen (Alexa647-labelled); assay: fibrinogen binders on compound microarrays, profiling panel, artefact control for SMM control-protein annotation, biochemical, small-molecule microarray, 635/667 nm fluorescence (AID 1131); details: fibrinogen-A647 binding fluorescence, higher = more signal;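 note: z-score merges 667 nm fluorescence with per-spot signal-to-noise over triplicate slides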
[13] = biological target: Follistatin (Homo sapiens) (UniProt P19883); assay: follistatin binders on small-molecule microarrays, primary screen, biochemical, small-molecule microarray, 635/667 nm fluorescence (AID 1132); details: FST binding, 635 nm fluorescence, higher = more signal
Follistatin (Homo sapiens), sequence (P19883 whole entry, looked up): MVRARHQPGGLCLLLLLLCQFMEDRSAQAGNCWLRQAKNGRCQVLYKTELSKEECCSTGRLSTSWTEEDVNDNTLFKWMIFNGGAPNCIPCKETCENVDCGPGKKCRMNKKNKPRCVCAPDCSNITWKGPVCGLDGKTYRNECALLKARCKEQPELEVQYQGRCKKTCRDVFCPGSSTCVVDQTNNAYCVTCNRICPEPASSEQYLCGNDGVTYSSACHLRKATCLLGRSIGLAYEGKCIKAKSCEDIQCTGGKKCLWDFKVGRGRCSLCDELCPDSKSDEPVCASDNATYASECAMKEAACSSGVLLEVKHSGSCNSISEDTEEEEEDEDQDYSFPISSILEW

[14] = biological target: Fibroblast growth factor 2 (Homo sapiens) (UniProt P09038); assay: FGF2 binders on small-molecule microarrays, primary screen, biochemical, small-molecule microarray, 635/667 nm fluorescence (AID 1133); details: small-molecule microarray binding, FGF2, fluorescence 635/667; higher = more signal
Fibroblast growth factor 2 (Homo sapiens), sequence (P09038 whole entry, looked up): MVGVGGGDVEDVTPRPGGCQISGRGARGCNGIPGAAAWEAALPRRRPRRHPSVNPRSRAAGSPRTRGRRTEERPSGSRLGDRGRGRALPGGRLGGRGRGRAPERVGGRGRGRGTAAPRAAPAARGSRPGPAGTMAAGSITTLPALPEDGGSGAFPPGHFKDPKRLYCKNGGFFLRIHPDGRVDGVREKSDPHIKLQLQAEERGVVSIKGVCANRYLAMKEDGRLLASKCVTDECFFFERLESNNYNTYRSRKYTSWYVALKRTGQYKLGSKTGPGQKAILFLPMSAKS

[15] = mitochondrial membrane potential change in A549 cells, profiling panel, cell-based, JC-1 fluorescence, basal, 24 h, 100 nL (AID 1138); details: higher = more signal;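 note: A549 lung adenocarcinoma cells under basal conditions with no added stimulus; test concentration not given here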
Lefty1 = Lefty1 binders on small-molecule microarrays, primary screen, biochemical, small-molecule microarray, 635/667 nm fluorescence (AID 1139); details: small-molecule microarray binding, fluorescence 635/667; higher = more signal
[16] = system: wheat germ agglutinin (Triticum aestivum), Alexa647-labelled; assay: wheat germ agglutinin binders on compound microarrays, profiling panel, artefact control for SMM control-protein annotation, biochemical, small-molecule microarray, 635/667 nm fluorescence (AID 1140); details: WGA-A647 binding, 635 nm fluorescence, higher = more signal;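 note: score merges 667 nm feature emission with signal to noise over triplicate slides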
[17] = biological target: Luciferin 4-monooxygenase (Photinus pyralis) (UniProt P08659); assay: firefly luciferase enzyme inhibitors, primary screen, biochemical, luminescence, purified enzyme, 2006 set (AID 1141); details: SteadyGlo luminescence, 30 min, higher = more signal, called active from +8 up or from −8 down;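 note: cell-free assay with purified firefly luciferase at 100 ng per well in PBS; test concentration not given here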
Luciferin 4-monooxygenase (Photinus pyralis), sequence (P08659 whole entry, looked up): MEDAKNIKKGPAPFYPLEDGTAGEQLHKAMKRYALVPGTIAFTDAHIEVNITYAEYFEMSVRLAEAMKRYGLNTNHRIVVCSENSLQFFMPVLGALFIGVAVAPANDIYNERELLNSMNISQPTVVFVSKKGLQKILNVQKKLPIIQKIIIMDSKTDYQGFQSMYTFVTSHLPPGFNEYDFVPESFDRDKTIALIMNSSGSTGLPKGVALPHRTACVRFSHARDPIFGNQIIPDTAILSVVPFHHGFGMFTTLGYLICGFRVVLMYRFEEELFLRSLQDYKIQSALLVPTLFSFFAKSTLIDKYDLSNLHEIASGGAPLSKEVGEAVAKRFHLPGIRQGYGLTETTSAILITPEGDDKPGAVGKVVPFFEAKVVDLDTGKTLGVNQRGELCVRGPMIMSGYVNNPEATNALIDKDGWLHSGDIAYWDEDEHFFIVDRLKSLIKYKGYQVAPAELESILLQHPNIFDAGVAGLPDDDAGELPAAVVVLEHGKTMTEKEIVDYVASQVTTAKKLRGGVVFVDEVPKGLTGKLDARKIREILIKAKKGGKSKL

| SMILES | composite z-score (Albumin (Bos taurus)) | composite Z-score [1] | composite z-score [2] | composite z-score [3] | composite z-score [4] | composite z-score [5] | composite z-score [6] | composite z-score (Sam68 (KHDRBS1)) | composite z-score [7] | composite z-score [8] | composite z-score [9] | composite z-score [10] | composite z-score [11] | composite z-score [12] | composite z-score [13] | composite z-score [14] | z-score [15] | composite z-score (Lefty1) | composite z-score [16] | z-score [17] |
| --- | --- | --- | --- | --- | --- | --- | --- | --- | --- | --- | --- | --- | --- | --- | --- | --- | --- | --- | --- | --- |
| CC1(C)OB(/C=C\CC(OC(=O)c2ccncc2)c2ccccc2)OC1(C)C (stereo not given) | 0.152 | 0.142 (inactive) | -0.0345 | -0.0464 | 0.918 | 0.677 | 0.953 | 0.426 | 0.381 | -0.305 | 1.33 | 0.22 | -0.113 | -0.857 | -0.397 | -1.03 | -0.242 | -1.2 | -1.28 | -0.0512 (inactive) |
| C=C(C)C1CN([C@H](CO)c2ccccc2)C(=O)/C1=C\c1ccccc1 (stereo not given in full) | 0.252 | -0.137 (inactive) | -0.0647 | -0.0741 | 0.158 | -0.574 | 0.027 | 0.168 | 0.467 | 0.0006 | -0.288 | 0.145 | -0.234 | 0.237 | 0.803 | 1.14 | -1.06 | -0.0605 | 0.726 | 0.264 (inactive) |
| CCCNC(=O)[C@@]1(Sc2ccc(C)cc2)CC(=O)N(Cc2cc(C(F)(F)F)cc(C(F)(F)F)c2)[C@@H]1c1ccc(CO)cc1 | -0.919 | -0.0135 (inactive) | -0.163 | -0.169 | 0.504 | 0.506 | -0.0318 | -0.528 | -1.11 | -0.149 | 2.59 | -0.0696 | -0.251 | -0.452 | -0.245 | -0.375 | -0.328 | -0.675 | -0.037 | -0.297 (inactive) |
| O=C1c2ccccc2[C@](Cc2ccccc2I)(C(=O)NCCN2CCOCC2)[C@H](c2ccc(CO)cc2)N1Cc1ccccc1C(F)(F)F | 0.543 | -0.0238 (inactive) | -0.0014 | -0.0771 | 0.594 | 2.09 | 0.329 | 1.29 | -0.408 | 1.13 | 0.218 | 1.18 | 0.334 | 0.88 | 0.447 | 0.0123 | 2.25 | 0.246 | 0.418 | -0.0684 (inactive) |
| C=C(COC)C(=O)CC[C@H](OC(C)=O)c1ccc(CO)o1 | 0.485 | 4.03 (inactive) | -0.0328 | -0.14 | 0.472 | -0.273 | -0.218 | -0.893 | 0.268 | 0.753 | 1.59 | -0.805 | -0.451 | 0.0974 | 1.37 | 1.45 | -0.403 | 0.744 | 0.841 | 0.288 (inactive) |
| CN1C(=O)C2CC=C(C3=CCO[C@@H]3[C@H]3CCCN3S(=O)(=O)c3ccccc3[N+](=O)[O-])CC2C1=O (stereo not given in full) | 0.811 | 0.0129 (inactive) | -0.0647 | -0.106 | -0.0199 | 0.205 | -0.065 | -0.7 | -0.537 | -0.65 | -0.354 | -0.342 | -0.244 | 0.533 | 0.0289 | 0.159 | 0.0911 | -0.106 | -0.0718 | 0.294 (inactive) |
| CC[C@@H](O[Si](C#C[Si](C(C)C)(C(C)C)C(C)C)(C(C)C)C(C)C)c1cn([C@H](CO)Cc2ccccc2)nn1 | 0.239 | 0.133 (inactive) | -0.0077 | -0.0995 | 0.409 | 0.398 | 0.0485 | 1.09 | 0.414 | 0.346 | 0.0554 | 0.339 | 0.324 | 0.412 | 0.448 | 0.729 | -0.208 | 1.21 | 0.884 | 0.635 (inactive) |
| CC(C)Cc1ccc(CN2CC[C@@H](NC(=O)c3ccccc3)C2)cc1 | 0.767 | 0.196 (inactive) | -0.129 | -0.109 | -0.0412 | -0.0414 | -0.0172 | -0.252 | 0.345 | -0.52 | 0.44 | -1.55 | -0.144 | 0.411 | -0.0213 | -0.382 | 1.81 | 0.247 | 0.0191 | 0.525 (inactive) |
| COCCOC(=O)N1C(=O)[C@@]2(c3cc(C#CCCO)ccc31)[C@H](c1ccc(O)cc1)N1[C@H](c3ccccc3)[C@H](c3ccccc3)OC(=O)[C@H]1[C@@H]2C(=O)NC[C@H](O)c1ccccc1 | 0.417 | 0.406 (inactive) | -0.0105 | -0.0858 | 0.529 | 1.89 | 1.08 | 1.29 | 0.181 | 0.613 | 2.05 | 1.2 | 0.553 | 0.0868 | 1.17 | 0.767 | -0.703 | 0.958 | -0.333 | -1.52 (inactive) |
| C=CCC(OC(C)=O)[C@@H]1[C@@H](N(Cc2ccc(-c3ccccc3)cc2)C(=O)Cc2ccc(OC)cc2)c2cc(OCCCO)ccc2N1C(=O)c1ccc2ccccc2c1 (stereo not given in full) | 0.234 | -0.0949 (inactive) | -0.043 | -0.176 | 0.269 | 0.198 | 0.165 | 0.0843 | -0.225 | 0.134 | -0.365 | -0.168 | -0.0078 | 0.186 | 0.458 | 0.338 | 0.865 | 0.146 | 0.266 | 0.161 (inactive) |
| COC(=O)c1ccc(OC)c(/C=C\CC(OC(=O)c2ccncc2)c2ccccc2)c1 (stereo not given) | -0.311 | 0.63 (inactive) | -0.0077 | -0.168 | 0.387 | 0.0584 | -0.304 | -0.0077 | 1.37 | 0.535 | 0.429 | -0.0099 | -0.111 | -0.237 | 1.1 | 1.22 | 1.64 | 0.904 | 0.947 | -1.89 (inactive) |

Reference: PubChem BioAssay
